Results: ChEMBL document CHEMBL1961873, “Compounds: GSK PKIS; Assays: Nanosyn kinase panel” (2012)

Columns and labels:
[1] = target: T1, Serine/threonine-protein kinase D2 (Homo sapiens) (UniProt Q9BZL6); details: at 1 µM;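 further: mean value of PRKD2 inhibition, from the GSK PKIS screening panel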
T1 sequence (whole entry): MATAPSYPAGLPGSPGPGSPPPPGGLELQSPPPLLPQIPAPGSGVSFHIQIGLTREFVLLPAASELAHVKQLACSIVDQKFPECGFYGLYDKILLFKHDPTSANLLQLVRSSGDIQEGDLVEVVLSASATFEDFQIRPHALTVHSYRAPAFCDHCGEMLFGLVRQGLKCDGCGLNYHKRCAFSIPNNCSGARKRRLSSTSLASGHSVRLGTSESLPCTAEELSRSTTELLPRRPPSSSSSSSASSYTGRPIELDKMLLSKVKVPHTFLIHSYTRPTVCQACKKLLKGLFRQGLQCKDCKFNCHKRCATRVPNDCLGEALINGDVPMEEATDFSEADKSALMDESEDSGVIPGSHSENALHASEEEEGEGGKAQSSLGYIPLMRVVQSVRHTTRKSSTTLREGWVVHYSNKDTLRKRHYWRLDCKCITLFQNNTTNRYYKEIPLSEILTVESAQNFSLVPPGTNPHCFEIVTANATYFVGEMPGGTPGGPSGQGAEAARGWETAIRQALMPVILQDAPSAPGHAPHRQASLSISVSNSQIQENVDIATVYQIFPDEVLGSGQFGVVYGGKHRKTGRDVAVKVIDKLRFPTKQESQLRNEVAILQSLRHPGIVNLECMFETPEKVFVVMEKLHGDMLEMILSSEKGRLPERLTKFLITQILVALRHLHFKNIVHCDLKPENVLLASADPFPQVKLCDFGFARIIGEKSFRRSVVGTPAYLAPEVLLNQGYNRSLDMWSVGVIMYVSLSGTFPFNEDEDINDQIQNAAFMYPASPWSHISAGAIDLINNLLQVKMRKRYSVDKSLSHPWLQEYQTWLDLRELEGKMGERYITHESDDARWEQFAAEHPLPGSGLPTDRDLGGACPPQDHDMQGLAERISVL

[2] = target: T2, Serine/threonine-protein kinase D3 (Homo sapiens) (UniProt O94806); details: at 0.1 µM
T2 sequence (whole entry): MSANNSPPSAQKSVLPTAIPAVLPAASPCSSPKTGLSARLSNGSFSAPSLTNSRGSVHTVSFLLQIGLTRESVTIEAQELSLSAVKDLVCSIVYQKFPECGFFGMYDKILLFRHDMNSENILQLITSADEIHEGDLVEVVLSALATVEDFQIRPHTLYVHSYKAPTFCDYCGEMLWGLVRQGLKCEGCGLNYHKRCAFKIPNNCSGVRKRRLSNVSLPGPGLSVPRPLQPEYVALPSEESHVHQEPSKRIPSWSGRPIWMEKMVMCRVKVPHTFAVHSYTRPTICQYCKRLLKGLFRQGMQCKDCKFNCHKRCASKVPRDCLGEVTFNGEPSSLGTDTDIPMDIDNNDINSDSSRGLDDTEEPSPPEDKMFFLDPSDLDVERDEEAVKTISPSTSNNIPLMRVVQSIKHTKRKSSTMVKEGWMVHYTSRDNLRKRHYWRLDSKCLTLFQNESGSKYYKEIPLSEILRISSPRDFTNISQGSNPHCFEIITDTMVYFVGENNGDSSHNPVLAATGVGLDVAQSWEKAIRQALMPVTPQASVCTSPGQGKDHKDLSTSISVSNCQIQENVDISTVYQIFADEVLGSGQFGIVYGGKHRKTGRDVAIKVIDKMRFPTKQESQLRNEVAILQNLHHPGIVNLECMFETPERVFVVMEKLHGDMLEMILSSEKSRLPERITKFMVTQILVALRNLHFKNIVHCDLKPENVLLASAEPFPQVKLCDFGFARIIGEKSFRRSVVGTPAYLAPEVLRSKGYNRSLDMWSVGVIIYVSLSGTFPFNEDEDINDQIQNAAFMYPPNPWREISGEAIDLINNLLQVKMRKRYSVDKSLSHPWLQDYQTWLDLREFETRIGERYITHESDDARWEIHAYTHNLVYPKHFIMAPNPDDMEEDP

[3] = target: T2, Serine/threonine-protein kinase D3 (Homo sapiens); details: at 1 µM
[4] = target: T3, cGMP-dependent protein kinase 1 (Homo sapiens) (UniProt Q13976); details: at 0.1 µM
T3 sequence (whole entry): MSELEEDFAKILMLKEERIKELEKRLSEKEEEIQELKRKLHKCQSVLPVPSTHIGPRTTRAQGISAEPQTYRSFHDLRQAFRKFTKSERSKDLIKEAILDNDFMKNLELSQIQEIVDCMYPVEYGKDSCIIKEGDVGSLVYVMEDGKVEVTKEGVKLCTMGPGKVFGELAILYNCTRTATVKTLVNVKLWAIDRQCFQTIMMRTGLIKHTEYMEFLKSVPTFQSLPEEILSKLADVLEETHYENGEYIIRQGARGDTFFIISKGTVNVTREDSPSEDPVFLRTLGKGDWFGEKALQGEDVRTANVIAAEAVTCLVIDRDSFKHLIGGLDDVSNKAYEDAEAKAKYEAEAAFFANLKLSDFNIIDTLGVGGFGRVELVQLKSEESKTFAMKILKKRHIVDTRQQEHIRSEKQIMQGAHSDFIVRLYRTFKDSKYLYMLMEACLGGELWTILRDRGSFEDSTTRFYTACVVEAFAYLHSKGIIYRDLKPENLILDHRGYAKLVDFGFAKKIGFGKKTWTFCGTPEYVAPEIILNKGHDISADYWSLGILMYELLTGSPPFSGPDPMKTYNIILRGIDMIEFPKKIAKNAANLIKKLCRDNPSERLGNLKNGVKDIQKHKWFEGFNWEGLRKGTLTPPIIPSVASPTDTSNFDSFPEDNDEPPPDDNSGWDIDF

[5] = target: T3, cGMP-dependent protein kinase 1 (Homo sapiens); details: at 1 µM
[6] = target: T4, cGMP-dependent protein kinase 2 (Homo sapiens) (UniProt Q13237); details: at 0.1 µM
T4 sequence (whole entry): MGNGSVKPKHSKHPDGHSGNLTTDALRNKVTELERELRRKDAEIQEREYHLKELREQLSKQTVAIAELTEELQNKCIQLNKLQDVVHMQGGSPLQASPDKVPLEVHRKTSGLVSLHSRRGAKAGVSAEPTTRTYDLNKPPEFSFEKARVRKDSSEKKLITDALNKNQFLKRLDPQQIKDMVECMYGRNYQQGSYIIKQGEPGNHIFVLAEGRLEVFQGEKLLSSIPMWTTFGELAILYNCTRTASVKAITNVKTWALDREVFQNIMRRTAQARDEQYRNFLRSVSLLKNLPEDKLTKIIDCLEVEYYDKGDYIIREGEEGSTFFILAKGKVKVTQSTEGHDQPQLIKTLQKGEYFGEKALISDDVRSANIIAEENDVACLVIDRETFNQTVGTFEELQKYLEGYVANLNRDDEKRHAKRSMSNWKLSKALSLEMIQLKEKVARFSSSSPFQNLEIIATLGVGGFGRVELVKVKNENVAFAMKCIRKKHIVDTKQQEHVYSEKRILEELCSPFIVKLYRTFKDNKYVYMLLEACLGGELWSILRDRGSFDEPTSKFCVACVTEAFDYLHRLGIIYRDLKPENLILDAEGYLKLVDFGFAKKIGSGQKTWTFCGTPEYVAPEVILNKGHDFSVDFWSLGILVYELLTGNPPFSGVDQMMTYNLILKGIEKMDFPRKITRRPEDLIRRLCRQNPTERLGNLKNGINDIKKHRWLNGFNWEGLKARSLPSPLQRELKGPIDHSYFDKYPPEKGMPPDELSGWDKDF

[7] = target: T4, cGMP-dependent protein kinase 2 (Homo sapiens); details: at 1 µM
[8] = target: T5, cAMP-dependent protein kinase catalytic subunit PRKX (Homo sapiens) (UniProt P51817); details: at 0.1 µM
T5 sequence (whole entry): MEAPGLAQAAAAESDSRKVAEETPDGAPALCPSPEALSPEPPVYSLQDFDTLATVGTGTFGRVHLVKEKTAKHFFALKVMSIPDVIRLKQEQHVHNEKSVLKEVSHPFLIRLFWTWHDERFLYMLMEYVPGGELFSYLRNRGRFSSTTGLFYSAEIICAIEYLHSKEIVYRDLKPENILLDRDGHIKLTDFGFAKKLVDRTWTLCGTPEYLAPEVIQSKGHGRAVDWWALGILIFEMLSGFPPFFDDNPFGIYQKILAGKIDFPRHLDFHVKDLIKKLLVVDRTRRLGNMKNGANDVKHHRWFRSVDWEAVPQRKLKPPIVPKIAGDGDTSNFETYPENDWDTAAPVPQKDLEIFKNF

[9] = target: T5, cAMP-dependent protein kinase catalytic subunit PRKX (Homo sapiens); details: at 1 µM
[10] = target: Rho-associated protein kinase 1 (Homo sapiens) (UniProt Q13464); details: at 0.1 µM
Rho-associated protein kinase 1 (Homo sapiens), sequence (Q13464 2-1354 limits assumed): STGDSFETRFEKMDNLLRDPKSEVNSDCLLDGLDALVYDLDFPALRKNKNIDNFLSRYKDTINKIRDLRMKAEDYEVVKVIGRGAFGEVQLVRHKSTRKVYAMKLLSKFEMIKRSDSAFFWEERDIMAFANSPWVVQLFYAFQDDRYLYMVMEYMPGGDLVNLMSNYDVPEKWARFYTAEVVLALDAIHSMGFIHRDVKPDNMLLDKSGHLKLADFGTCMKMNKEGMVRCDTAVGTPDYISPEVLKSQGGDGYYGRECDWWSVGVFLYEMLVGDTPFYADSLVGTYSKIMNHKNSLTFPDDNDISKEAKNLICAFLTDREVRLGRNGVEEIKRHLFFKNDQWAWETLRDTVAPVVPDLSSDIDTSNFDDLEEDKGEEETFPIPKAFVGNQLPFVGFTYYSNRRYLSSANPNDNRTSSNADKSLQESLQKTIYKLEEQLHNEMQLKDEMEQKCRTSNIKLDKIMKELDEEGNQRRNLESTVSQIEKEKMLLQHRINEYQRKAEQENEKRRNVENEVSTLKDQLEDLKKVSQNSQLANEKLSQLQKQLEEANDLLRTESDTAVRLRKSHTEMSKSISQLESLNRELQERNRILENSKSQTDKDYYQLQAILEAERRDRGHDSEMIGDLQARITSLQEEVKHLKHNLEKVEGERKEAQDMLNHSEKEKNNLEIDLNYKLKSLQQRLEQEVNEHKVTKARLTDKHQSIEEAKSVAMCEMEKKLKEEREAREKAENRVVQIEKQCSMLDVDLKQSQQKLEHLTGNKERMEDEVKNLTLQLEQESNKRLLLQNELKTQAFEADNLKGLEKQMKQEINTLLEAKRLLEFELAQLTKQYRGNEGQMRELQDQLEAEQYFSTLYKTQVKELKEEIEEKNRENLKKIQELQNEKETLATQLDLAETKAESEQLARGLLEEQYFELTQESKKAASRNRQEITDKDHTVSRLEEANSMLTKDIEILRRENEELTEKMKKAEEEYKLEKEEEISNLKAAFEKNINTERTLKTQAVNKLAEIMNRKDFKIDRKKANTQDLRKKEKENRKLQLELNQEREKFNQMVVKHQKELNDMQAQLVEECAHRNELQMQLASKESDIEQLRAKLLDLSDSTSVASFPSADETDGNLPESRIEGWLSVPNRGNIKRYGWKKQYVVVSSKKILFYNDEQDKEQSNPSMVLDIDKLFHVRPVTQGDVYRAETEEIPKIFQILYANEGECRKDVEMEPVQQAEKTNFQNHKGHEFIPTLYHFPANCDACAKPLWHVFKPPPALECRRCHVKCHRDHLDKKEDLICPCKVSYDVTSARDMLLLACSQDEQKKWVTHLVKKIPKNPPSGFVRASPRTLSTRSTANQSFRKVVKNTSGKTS

[11] = target: Rho-associated protein kinase 1 (Homo sapiens) (UniProt Q13464); details: at 1 µM
[12] = target: Rho-associated protein kinase 2 (Homo sapiens) (UniProt O75116); details: at 0.1 µM
Rho-associated protein kinase 2 (Homo sapiens), sequence (O75116 whole entry, looked up): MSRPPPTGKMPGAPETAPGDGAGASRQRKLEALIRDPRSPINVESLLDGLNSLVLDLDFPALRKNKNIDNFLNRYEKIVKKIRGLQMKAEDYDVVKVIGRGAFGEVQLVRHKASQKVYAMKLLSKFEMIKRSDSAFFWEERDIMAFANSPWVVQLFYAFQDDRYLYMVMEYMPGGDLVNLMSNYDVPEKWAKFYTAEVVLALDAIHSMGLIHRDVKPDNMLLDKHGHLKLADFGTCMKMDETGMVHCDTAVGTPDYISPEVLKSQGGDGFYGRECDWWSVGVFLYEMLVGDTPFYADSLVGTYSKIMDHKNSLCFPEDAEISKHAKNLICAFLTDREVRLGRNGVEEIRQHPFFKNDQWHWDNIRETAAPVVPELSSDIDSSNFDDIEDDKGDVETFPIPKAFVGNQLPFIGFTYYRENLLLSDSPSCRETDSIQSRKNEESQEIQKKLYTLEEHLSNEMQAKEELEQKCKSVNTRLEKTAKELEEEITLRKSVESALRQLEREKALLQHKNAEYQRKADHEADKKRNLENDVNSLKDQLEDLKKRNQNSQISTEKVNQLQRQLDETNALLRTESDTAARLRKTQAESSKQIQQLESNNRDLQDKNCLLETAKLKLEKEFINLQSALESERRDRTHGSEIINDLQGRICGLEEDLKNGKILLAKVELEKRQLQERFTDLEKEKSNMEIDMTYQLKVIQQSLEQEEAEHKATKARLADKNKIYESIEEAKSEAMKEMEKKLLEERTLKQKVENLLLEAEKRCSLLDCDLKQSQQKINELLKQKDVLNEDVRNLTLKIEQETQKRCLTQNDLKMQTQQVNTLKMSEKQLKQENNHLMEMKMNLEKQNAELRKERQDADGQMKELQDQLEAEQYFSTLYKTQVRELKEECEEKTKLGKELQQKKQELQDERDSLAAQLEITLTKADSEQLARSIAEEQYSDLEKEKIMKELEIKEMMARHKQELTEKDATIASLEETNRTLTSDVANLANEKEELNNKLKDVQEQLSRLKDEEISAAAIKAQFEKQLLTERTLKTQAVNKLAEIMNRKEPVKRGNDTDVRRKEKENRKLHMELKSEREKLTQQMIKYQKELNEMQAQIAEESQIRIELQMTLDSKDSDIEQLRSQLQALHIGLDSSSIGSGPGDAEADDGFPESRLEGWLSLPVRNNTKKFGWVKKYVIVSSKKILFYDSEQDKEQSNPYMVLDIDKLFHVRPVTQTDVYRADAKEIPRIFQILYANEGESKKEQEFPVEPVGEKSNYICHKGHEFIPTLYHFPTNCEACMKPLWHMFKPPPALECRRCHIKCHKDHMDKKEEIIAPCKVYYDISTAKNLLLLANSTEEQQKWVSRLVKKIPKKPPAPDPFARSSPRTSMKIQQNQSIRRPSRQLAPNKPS

[13] = target: Rho-associated protein kinase 2 (Homo sapiens) (UniProt O75116); details: at 1 µM
[14] = target: Ribosomal protein S6 kinase alpha-1 (Homo sapiens) (UniProt Q15418); details: at 0.1 µM
[15] = target: Ribosomal protein S6 kinase alpha-1 (Homo sapiens) (UniProt Q15418); details: at 1 µM
[16] = target: Ribosomal protein S6 kinase alpha-3 (Homo sapiens) (UniProt P51812); details: at 0.1 µM
Ribosomal protein S6 kinase alpha-3 (Homo sapiens), sequence (P51812 whole entry): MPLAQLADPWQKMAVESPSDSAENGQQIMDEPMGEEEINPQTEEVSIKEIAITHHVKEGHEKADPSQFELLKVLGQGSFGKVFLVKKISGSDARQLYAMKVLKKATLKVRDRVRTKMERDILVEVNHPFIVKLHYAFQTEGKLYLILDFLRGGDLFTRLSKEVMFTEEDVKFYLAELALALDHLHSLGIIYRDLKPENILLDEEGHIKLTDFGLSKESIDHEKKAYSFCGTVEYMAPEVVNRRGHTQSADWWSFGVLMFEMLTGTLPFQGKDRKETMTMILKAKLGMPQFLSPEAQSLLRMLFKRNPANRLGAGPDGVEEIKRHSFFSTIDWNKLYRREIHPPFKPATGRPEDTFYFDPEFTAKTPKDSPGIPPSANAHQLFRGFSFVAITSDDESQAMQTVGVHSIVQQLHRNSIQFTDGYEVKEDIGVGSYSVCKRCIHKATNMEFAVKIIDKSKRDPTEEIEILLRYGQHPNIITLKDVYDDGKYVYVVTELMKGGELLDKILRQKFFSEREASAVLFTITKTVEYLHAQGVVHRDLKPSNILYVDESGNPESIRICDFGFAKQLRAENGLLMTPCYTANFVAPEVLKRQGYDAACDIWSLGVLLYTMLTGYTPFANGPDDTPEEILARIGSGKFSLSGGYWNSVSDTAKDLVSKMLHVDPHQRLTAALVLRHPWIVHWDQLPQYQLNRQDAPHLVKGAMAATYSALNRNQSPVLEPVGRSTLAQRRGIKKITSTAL

[17] = target: Ribosomal protein S6 kinase alpha-3 (Homo sapiens) (UniProt P51812); details: at 1 µM
[18] = target: Ribosomal protein S6 kinase alpha-2 (Homo sapiens) (UniProt Q15349); details: at 0.1 µM
Ribosomal protein S6 kinase alpha-2 (Homo sapiens), sequence (Q15349 whole entry): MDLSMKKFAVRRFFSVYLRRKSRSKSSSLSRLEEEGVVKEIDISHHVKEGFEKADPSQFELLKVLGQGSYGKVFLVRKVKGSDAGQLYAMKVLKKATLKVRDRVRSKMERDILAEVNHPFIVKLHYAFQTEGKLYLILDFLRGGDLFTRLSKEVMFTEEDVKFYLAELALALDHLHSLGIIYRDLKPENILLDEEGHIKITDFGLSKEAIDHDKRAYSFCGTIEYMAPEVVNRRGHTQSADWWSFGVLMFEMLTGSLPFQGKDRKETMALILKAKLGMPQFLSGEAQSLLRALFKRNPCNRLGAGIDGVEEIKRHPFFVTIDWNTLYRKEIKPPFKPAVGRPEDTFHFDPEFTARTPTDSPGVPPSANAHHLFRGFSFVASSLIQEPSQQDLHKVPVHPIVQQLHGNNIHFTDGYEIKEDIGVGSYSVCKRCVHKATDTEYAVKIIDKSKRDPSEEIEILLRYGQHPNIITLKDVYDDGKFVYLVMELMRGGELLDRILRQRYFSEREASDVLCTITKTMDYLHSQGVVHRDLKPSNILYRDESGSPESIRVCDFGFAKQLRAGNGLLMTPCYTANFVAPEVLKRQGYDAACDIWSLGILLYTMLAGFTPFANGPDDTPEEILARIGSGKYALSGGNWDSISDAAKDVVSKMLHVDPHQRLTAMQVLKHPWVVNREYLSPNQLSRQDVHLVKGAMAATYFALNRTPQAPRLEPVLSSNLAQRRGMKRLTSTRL

[19] = target: Ribosomal protein S6 kinase alpha-2 (Homo sapiens) (UniProt Q15349); details: at 1 µM
[20] = target: Ribosomal protein S6 kinase alpha-6 (Homo sapiens) (UniProt Q9UK32); details: at 0.1 µM;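 further: reported value is the mean inhibition of RSK4, from the GSK PKIS kinase inhibitor screen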
Ribosomal protein S6 kinase alpha-6 (Homo sapiens), sequence (Q9UK32 whole entry): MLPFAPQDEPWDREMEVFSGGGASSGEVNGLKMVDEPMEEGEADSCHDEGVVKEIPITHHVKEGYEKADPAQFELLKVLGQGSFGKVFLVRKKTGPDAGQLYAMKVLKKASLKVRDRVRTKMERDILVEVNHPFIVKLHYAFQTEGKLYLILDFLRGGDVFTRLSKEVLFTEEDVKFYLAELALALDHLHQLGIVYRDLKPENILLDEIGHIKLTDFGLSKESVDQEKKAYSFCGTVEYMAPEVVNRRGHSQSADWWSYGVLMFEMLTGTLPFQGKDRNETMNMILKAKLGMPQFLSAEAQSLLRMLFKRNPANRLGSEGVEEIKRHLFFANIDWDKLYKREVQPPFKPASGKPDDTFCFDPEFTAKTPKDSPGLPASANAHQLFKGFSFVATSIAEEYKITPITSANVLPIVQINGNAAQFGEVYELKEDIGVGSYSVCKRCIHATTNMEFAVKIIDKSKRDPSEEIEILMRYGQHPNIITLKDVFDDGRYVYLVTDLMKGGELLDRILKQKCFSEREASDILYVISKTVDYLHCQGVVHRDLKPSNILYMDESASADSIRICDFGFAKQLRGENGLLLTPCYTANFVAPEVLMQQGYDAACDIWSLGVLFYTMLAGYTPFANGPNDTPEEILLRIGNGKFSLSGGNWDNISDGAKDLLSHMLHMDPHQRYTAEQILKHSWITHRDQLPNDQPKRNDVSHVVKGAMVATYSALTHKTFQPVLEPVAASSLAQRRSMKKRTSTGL

Cc1nc(-c2ccccc2)n2nc(NCCCN3CCOCC3)ncc12
inhibition [1]: 2.01% | inhibition [2]: 1.88% | inhibition [3]: 2.23% | inhibition [4]: 1.36% | inhibition [5]: 3.22% | inhibition [6]: 1.49% | inhibition [7]: 3.07% | inhibition [8]: 2.28% | inhibition [9]: 1.01% | inhibition [10]: 0.46% | inhibition [11]: 0.26% | inhibition [12]: 2.1% | inhibition [13]: 0.91% | inhibition [14]: 1.44% | inhibition [15]: 5.36% | inhibition [16]: 2.6% | inhibition [17]: 7.74% | inhibition [18]: 3.24% | inhibition [19]: 7.6% | inhibition [20]: 2.39%

CCn1c(-c2nonc2N)nc2ccc(F)cc21
inhibition [1]: 5.33% | inhibition [2]: 6.8% | inhibition [3]: 6.49% | inhibition [4]: 3.97% | inhibition [5]: 14.5% | inhibition [6]: 8.14% | inhibition [7]: 41.4% | inhibition [8]: 3.36% | inhibition [9]: 6.51% | inhibition [10]: 2.21% | inhibition [11]: 9.21% | inhibition [12]: 5.67% | inhibition [13]: 19% | inhibition [14]: 4.37% | inhibition [15]: 21% | inhibition [16]: 2.79% | inhibition [17]: 9.91% | inhibition [18]: 2.93% | inhibition [19]: 14% | inhibition [20]: 1.56%

Cc1ccc(Nc2ccnc(Nc3cccc(C(N)=O)c3)n2)cc1O
inhibition [1]: 10.1% | inhibition [2]: -0.05% | inhibition [3]: 9.43% | inhibition [4]: 1.11% | inhibition [5]: 3.77% | inhibition [6]: 2.93% | inhibition [7]: 7.68% | inhibition [8]: 1.82% | inhibition [9]: 2.66% | inhibition [10]: 0.56% | inhibition [11]: 5.78% | inhibition [12]: 4.11% | inhibition [13]: 13.6% | inhibition [14]: 2.41% | inhibition [15]: 3.62% | inhibition [16]: 1.82% | inhibition [17]: 2.23% | inhibition [18]: 1.81% | inhibition [19]: 3.37% | inhibition [20]: 2.28%

Cc1ccc2c(c1)/C(=N/Nc1ccc(S(N)(=O)=O)cc1)C(=O)N2
inhibition [1]: 1.97% | inhibition [2]: 0.87% | inhibition [3]: 1.79% | inhibition [4]: 0.26% | inhibition [5]: 0.41% | inhibition [6]: 0.36% | inhibition [7]: 3.82% | inhibition [8]: -1.58% | inhibition [9]: -2.35% | inhibition [10]: 0.97% | inhibition [11]: 2.75% | inhibition [12]: -0.99% | inhibition [13]: 2.52% | inhibition [14]: 0.21% | inhibition [15]: 0.22% | inhibition [16]: 0.34% | inhibition [17]: 2.42% | inhibition [18]: 0.05% | inhibition [19]: 3.92% | inhibition [20]: 1.62%

Cc1cc(-c2ccccn2)cc(C)c1/C=C/c1cncc(-c2nn[nH]n2)c1
inhibition [1]: 12.2% | inhibition [2]: 6.27% | inhibition [3]: 12.1% | inhibition [4]: 3.51% | inhibition [5]: 5.76% | inhibition [6]: 2.46% | inhibition [7]: 5.89% | inhibition [8]: 2% | inhibition [9]: 2.53% | inhibition [10]: 2.04% | inhibition [11]: 2.97% | inhibition [12]: 1.11% | inhibition [13]: 3.33% | inhibition [14]: -1.27% | inhibition [15]: 1.85% | inhibition [16]: -0.57% | inhibition [17]: 1.01% | inhibition [18]: 0.4% | inhibition [19]: 1.84% | inhibition [20]: -1.04%

COC(=O)c1cncc(/C=C/c2c(C)cc(O)cc2C)c1
inhibition [1]: 4% | inhibition [2]: 4.31% | inhibition [3]: 3.64% | inhibition [4]: 3.3% | inhibition [5]: 2.75% | inhibition [6]: 1.54% | inhibition [7]: 2.4% | inhibition [8]: 1.78% | inhibition [9]: 3.76% | inhibition [10]: 0.77% | inhibition [11]: 1.27% | inhibition [12]: 3.8% | inhibition [13]: 5.21% | inhibition [14]: 2.26% | inhibition [15]: 4.95% | inhibition [16]: 1.3% | inhibition [17]: 2.62% | inhibition [18]: 2.03% | inhibition [19]: 2.47% | inhibition [20]: 1.66%

[O-][S+]1CCN(Cc2ccc(-c3ccc4ncnc(Nc5ccc(OCc6ccccc6)c(Cl)c5)c4c3)o2)CC1
inhibition [1]: 1.77% | inhibition [2]: 1.61% | inhibition [3]: 2.2% | inhibition [4]: 1.79% | inhibition [5]: 0.53% | inhibition [6]: 0.97% | inhibition [7]: 2.95% | inhibition [8]: 1.3% | inhibition [9]: 1.17% | inhibition [10]: 0.9% | inhibition [11]: 1.73% | inhibition [12]: 0.05% | inhibition [13]: 0.91% | inhibition [14]: -1.27% | inhibition [15]: 0.75% | inhibition [16]: -1.03% | inhibition [17]: 0.82% | inhibition [18]: -1.2% | inhibition [19]: 0.54% | inhibition [20]: -1.76%
